Source: PubChem BioAssay (EPA / NIEHS)
Inconclusive results are not listed. Calls of active or inactive are those of the source. Rule for the calls: active = hit-call score of the fitted dose curve at least 0.9, where 1 is the maximum; inconclusive = response in the unintended direction; inactive = score below 0.9.

experiment: ACEA_ER_AUC_viability: ACEA Biosciences xCELLigence Real-Time Cell Analysis on Estrogen Receptor Agonism for Viability (AID 2283782);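 note: hit means loss of impedance signal meaning reduced cell growth or viability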
Method in brief: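 Read-out: real-time electrical impedance (RT-CES) area under curve, loss of signal taken as reduced viability, normalized to DMSO baseline. T-47D cells, charcoal-stripped serum medium, compounds up to 100 uM final, continuous exposure, 80 h.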

Structure (SMILES)	outcome	AC50
O=C[C@@H](O)[C@H](O)[C@H](O)CO	inactive	–
Cc1ccc(S)cc1	inactive	–
CC(=O)OCc1ccc2c(c1)OCO2	inactive	–
CCCC/C=C\CCCCCCCCCC=O	–	91.2 µM (active)
c1ccc(CCCc2ccccn2)cc1	inactive	–
Clc1nc(C(Cl)(Cl)Cl)c(Cl)c(Cl)c1Cl	–	24.1 µM (active)
O=C(O)CCCCCCCC(=O)O	inactive	–
Clc1ccc(Cl)c(Cl)c1Cl	inactive	–
CCCCCCCCC=O	inactive	–
CC(C)c1cccc(O)c1	inactive	–
Nc1cc([N+](=O)[O-])ccc1Cl	–	76.3 µM (active)
C=C(C)C(=O)O	inactive	–
CC(=O)/C=C/C1=C(C)CCCC1(C)C	–	9.92 µM (active)
O=c1[nH]nnc2ccccc12	inactive	–
CCCCCCOC(=O)CCCCC	inactive	–
O=P(c1ccccc1)(c1ccccc1)c1ccccc1	inactive	–
O=C(O)CCSCCC(=O)O	inactive	–

Structure (SMILES)	outcome	AC50
O=C(O)Cc1cccc2ccccc12	inactive	–
CCC(C)(O)CCC=C(C)C (centres undefined)	–	79.1 µM (active)
CSc1nc(NC2CC2)nc(NC(C)(C)C)n1	inactive	–
CC(C)C[C@H]1C(=O)N2CCC[C@H]2[C@]2(O)O[C@](NC(=O)[C@@H]3C=C4c5cccc6[nH]c(Br)c(c56)C[C@H]4N(C)C3)(C(C)C)C(=O)N12	–	4.31 µM (active)
CCCCCCCCCCCCCCCCCC(=O)OCC(CC)CCCC (centres undefined)	inactive	–
Cc1ccc2ccccc2n1	inactive	–
O=C(O)CCCCCCCCCCC(=O)O	–	37.7 µM (active)
OCCOCCOCCOCCO	inactive	–
CCCCC(CC)COCCC#N (centres undefined)	inactive	–
COC(=O)c1ccc(C)cc1	inactive	–
CC(C)c1ccc(C(C)C)cc1	inactive	–
CC(C)C1CCC(O)CC1 (centres undefined)	inactive	–
CC(=O)OCCC(C)CC(C)(C)C (centres undefined)	inactive	–
C=C(C)[C@@H]1CCC2=CC(=O)C[C@@H](C)[C@]2(C)C1	–	80.7 µM (active)
C=C[Si](OCC)(OCC)OCC	inactive	–
CCCCNC(=O)NS(=O)(=O)c1ccc(C)cc1	inactive	–
CCCCO	–	35.2 µM (active)
